Hit rate of the full screen: of about 330,000 compounds, about 4,100 (1.2%) were called active. Not shown: some 2% with an inconclusive outcome. Shown is part of a subset that was picked to be rich in actives. Unmarked numbers belong to inactive results. Rule for the calls: active = max response of -50% or lower; inconclusive = between -30% and -50%; inactive = -30% or higher.
% is set by controls: 0 for no effect and ±100 for the full control effect.

The target of this experiment is Phosphatidylinositol 5-phosphate 4-kinase type-2 alpha (Homo sapiens) (UniProt P48426). Put plainly: qHTS for Inhibitors of phosphatidylinositol 5-phosphate 4-kinase (PI5P4K). Note: value at the top dose of about 77 µM. The following applies: PI5P4Kalpha enzyme, ADP-Glo luminescence, 60 min; active compounds read low. In a few lines: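 Controls without substrate or without enzyme flank wells where PI5P4Kalpha converts substrate using 5 microM ATP (final). Incubation lasts 60 minutes at room temperature; ADP formed is read by ADP-Glo luminescence.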
Sequence of Phosphatidylinositol 5-phosphate 4-kinase type-2 alpha (Homo sapiens) (P48426 whole entry, looked up): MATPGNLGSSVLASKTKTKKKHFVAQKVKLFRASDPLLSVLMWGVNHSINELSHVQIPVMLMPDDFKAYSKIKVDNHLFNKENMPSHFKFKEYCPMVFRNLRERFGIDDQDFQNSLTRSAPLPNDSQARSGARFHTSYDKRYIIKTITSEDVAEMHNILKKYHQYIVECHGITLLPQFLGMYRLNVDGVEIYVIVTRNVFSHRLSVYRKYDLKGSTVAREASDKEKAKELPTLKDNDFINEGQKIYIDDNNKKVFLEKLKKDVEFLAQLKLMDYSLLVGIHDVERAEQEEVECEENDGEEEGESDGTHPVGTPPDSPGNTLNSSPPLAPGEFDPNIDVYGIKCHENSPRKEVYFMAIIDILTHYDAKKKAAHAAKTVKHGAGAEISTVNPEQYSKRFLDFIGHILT
(Quantitative high-throughput screening tests each substance at several concentrations.)
Consider `CC1Cc2[nH][nH]c(=O)c2C(C2CC2)O1` (stereo unspecified), for which the max response was 6.96%.

Take `CCc1nc2ccc(C(=O)N(C)CCN(C)C)cn2c1N(CC)CCOC`: the max response is 2.65%.

In the case of `N#Cc1ccc(/C=C2\CCn3c2nc2cc(C(=O)O)ccc2c3=O)cc1`, the max response is -10.5%.

With `COC(=O)[C@@]12C[C@@H](CC(=O)NCc3cccc(C(F)(F)F)c3)C(=O)N(Cc3ccco3)C1=CCC(C)(C)C2`, the max response was -1.12%.

For `CCOC(=O)C=Cc1ccc(C(=O)OCC)[nH]1`, the max response is 2.97%.

Consider `NC(Cc1ccc(F)cc1)c1csc(Nc2nncc3ccccc23)n1` (stereo unspecified), for which the max response is -1.97%.

For the compound `CC1(C(=O)Nc2cccc3c2CCCC3)CCN1C(=O)C1(c2ccccc2)CC1` (stereo unspecified), the max response was 20.1%.

Regarding `CC(=O)Nc1cccc(-c2cc(NC(C)=O)c3ncc(-c4ccccc4)n3c2)c1`, the max response was -5.78%.

With `S=c1[nH]nc(-c2cc(-c3ccccc3)n[nH]2)n1/N=C/c1c2ccccc2cc2ccccc12`, the max response is -58.9% (active).

Take `CN(C)C(=O)c1cccc(-c2cnc3sc(NCc4ccc5c(c4)OCO5)nn23)c1`: the max response is -16.9%.

As for `CC(=O)c1cccc(-c2cnc3c(NC=O)cc(-c4ccc(N5CCN(C)CC5)cc4)cn23)c1`, the max response is -0.912%.

Take `CC1(OC(=O)C2CCCC2)C(=O)C=C2C=C(c3ccc(C#N)cc3)OC=C2C1=O` (stereo unspecified): the max response is -76.4% (active).

`O=C(O)c1cc([N+](=O)[O-])c(Nc2cccc3ccccc23)c([N+](=O)[O-])c1`: the max response was -64.5% (active).

In the case of `Nc1ncnc2c1ncn2[C@@H]1O[C@H](C(=O)NS(=O)(=O)c2c(Cl)nc3sccn23)[C@@H](O)[C@H]1O`, the max response is -5.36%.

As to `COc1ccc(-c2cc3ccc(OCc4nn[nH]n4)cc3oc2=O)cc1`, the max response is -28.7%.

With `COC1=C/C(=C/c2c(N)n3nc(CC(=O)N4CCOCC4)sc3nc2=O)C=CC1=O`, the max response was -79.3% (active).

On to `Nc1ccccc1SCc1cc([N+](=O)[O-])cc2c1OCOC2`, for which the max response was 0.872%.

With `COC(=O)c1cccc(NC(=O)CSc2nc(C)cc(=O)[nH]2)c1`, the max response was -26.1%.

Turning to `CC(C)C1C(=O)N(Cc2cn(CCC3OCCO3)nn2)CCS(=O)(=O)N1Cc1ccc(-c2ccccc2C(F)(F)F)cc1` (stereo unspecified), the max response is 22.5%.

With `CCOC(=O)C[C@H]1c2ccc(C(F)(F)F)cc2S(=O)(=O)N1c1ccccc1`, the max response was 2.77%.

`O=C(NCc1cccc(C(F)(F)F)c1)c1ccc2sc(COCCO)nc2c1`: the max response was -7.68%.

With `CN(C)C(=O)c1cccc(-c2cnc3c(NC=O)cc(-c4ccc(F)cc4)cn23)c1`, the max response is -50.2% (active).

With `C=CCSc1nc2c(c(=O)[nH]c(=O)n2C)n1Cc1ccccc1`, the max response is 7.13%.

In the case of `COc1cccc(-c2cc3nc(NCc4ccccc4OC)n(C)c(=O)c3s2)c1`, the max response was 21.3%.

`CCc1nc2c(OCc3ccc(F)c(F)c3)cccn2c1N(C)C(=O)c1ccco1`: the max response is -3.84%.

As to `COc1ccc(/C=N/NC(=O)c2ccc3c(c2)OCCO3)c(OC)c1`, the max response was 3.95%.

The record behind these values is PubChem BioAssay AID652105 (National Center for Advancing Translational Sciences (NCATS), 2013).
